{"source": "PubChem BioAssay (NCI)", "assay_in_all_cases": "NCI-60 one-dose screen, 48 h (100 = growth as untreated, 0 = no growth, -100 = all killed)", "details_in_all_cases": "10 µM unless noted", "key": {"HCT-15 colon": {"test_system": "HCT-15 colon"}, "HT29 colon": {"test_system": "HT29 colon"}, "SNB-75 CNS": {"test_system": "SNB-75 CNS"}, "SNB-19 CNS": {"test_system": "SNB-19 CNS"}, "U251 CNS": {"test_system": "U251 CNS"}, "PC-3 prostate": {"test_system": "PC-3 prostate"}, "SK-MEL-5 melanoma": {"test_system": "SK-MEL-5 melanoma"}, "UACC-62 melanoma": {"test_system": "UACC-62 melanoma"}, "SK-MEL-28 melanoma": {"test_system": "SK-MEL-28 melanoma"}}, "note": "This is part of a sample that, as a whole, favours compounds with a hit. Of some 83,000 tested, about 20% had one in any assay.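 Assay: single dose, 48 h. Readout: percent growth (0 = no net growth; negative = cell death). Active: <10.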 Values without a mark were called inactive. Calls of active or inactive are those of the source."}
{"smiles": "CCOc1ccc(C(=O)NC(=S)Nc2ccc(S(N)(=O)=O)cc2)cc1", "values": [{"measurement": "growth", "setting": "HCT-15 colon", "value": "111% [100 µM]"}, {"measurement": "growth", "setting": "HT29 colon", "value": "98.1% [100 µM]"}, {"measurement": "growth", "setting": "SNB-75 CNS", "value": "76.9% [100 µM]"}, {"measurement": "growth", "setting": "SNB-19 CNS", "value": "104% [100 µM]"}, {"measurement": "growth", "setting": "U251 CNS", "value": "96.7% [100 µM]"}, {"measurement": "growth", "setting": "PC-3 prostate", "value": "92.1% [100 µM]"}, {"measurement": "growth", "setting": "SK-MEL-5 melanoma", "value": "88.1% [100 µM]"}, {"measurement": "growth", "setting": "UACC-62 melanoma", "value": "94.8% [100 µM]"}, {"measurement": "growth", "setting": "SK-MEL-28 melanoma", "value": "107% [100 µM]"}]}
{"smiles": "C=Cn1cc(C(=O)O)c(=O)c2cc(F)c(N3CCN(c4nccc(-c5nccs5)n4)CC3)cc21", "values": [{"measurement": "growth", "setting": "HCT-15 colon", "value": "-51.5% (active)"}, {"measurement": "growth", "setting": "HT29 colon", "value": "-52% (active)"}, {"measurement": "growth", "setting": "SNB-75 CNS", "value": "-23.3% (active)"}, {"measurement": "growth", "setting": "SNB-19 CNS", "value": "-0.431% (active)"}, {"measurement": "growth", "setting": "U251 CNS", "value": "5.03% (active)"}, {"measurement": "growth", "setting": "PC-3 prostate", "value": "8.48% (active)"}, {"measurement": "growth", "setting": "SK-MEL-5 melanoma", "value": "-47.7% (active)"}, {"measurement": "growth", "setting": "UACC-62 melanoma", "value": "-84.7% (active)"}, {"measurement": "growth", "setting": "SK-MEL-28 melanoma", "value": "-38.5% (active)"}]}
{"smiles": "O=C(N/N=C/c1ccc(-c2ccc(O)cc2)o1)c1[nH]c2ccc(Br)cc2c1-c1ccccc1", "values": [{"measurement": "growth", "setting": "HCT-15 colon", "value": "2.62% (active)"}, {"measurement": "growth", "setting": "HT29 colon", "value": "-34.8% (active)"}, {"measurement": "growth", "setting": "SNB-75 CNS", "value": "-2.73% (active)"}, {"measurement": "growth", "setting": "SNB-19 CNS", "value": 10.3, "unit": "%"}, {"measurement": "growth", "setting": "U251 CNS", "value": "-29.2% (active)"}, {"measurement": "growth", "setting": "PC-3 prostate", "value": "-6.14% (active)"}, {"measurement": "growth", "setting": "SK-MEL-5 melanoma", "value": "-82.9% (active)"}, {"measurement": "growth", "setting": "UACC-62 melanoma", "value": "-14.9% (active)"}, {"measurement": "growth", "setting": "SK-MEL-28 melanoma", "value": "-27% (active)"}]}
{"smiles": "N#Cc1c(-c2cccnc2)cc(-c2ccc3ccccc3c2)[nH]c1=O", "values": [{"measurement": "growth", "setting": "HCT-15 colon", "value": 80.7, "unit": "%"}, {"measurement": "growth", "setting": "HT29 colon", "value": 111, "unit": "%"}, {"measurement": "growth", "setting": "SNB-75 CNS", "value": 14.4, "unit": "%"}, {"measurement": "growth", "setting": "SNB-19 CNS", "value": 66.1, "unit": "%"}, {"measurement": "growth", "setting": "U251 CNS", "value": 77.7, "unit": "%"}, {"measurement": "growth", "setting": "PC-3 prostate", "value": 95.5, "unit": "%"}, {"measurement": "growth", "setting": "SK-MEL-5 melanoma", "value": 78.2, "unit": "%"}, {"measurement": "growth", "setting": "UACC-62 melanoma", "value": 93.8, "unit": "%"}, {"measurement": "growth", "setting": "SK-MEL-28 melanoma", "value": 104, "unit": "%"}]}
{"smiles": "CSc1ccc(C(=O)Nc2ccc3nnn(/C(C#N)=C/c4ccccn4)c3c2)cc1", "values": [{"measurement": "growth", "setting": "HCT-15 colon", "value": "-41.8% (active)"}, {"measurement": "growth", "setting": "HT29 colon", "value": "-86.6% (active)"}, {"measurement": "growth", "setting": "SNB-75 CNS", "value": 55.9, "unit": "%"}, {"measurement": "growth", "setting": "SNB-19 CNS", "value": "-3.44% (active)"}, {"measurement": "growth", "setting": "U251 CNS", "value": "-78.2% (active)"}, {"measurement": "growth", "setting": "PC-3 prostate", "value": "7.72% (active)"}, {"measurement": "growth", "setting": "SK-MEL-5 melanoma", "value": "-57.2% (active)"}, {"measurement": "growth", "setting": "UACC-62 melanoma", "value": "-51.3% (active)"}, {"measurement": "growth", "setting": "SK-MEL-28 melanoma", "value": "-50.2% (active)"}]}
{"smiles": "N#Cc1c(-c2ccccc2Cl)cc(-c2ccc3ccccc3c2)[nH]c1=O", "values": [{"measurement": "growth", "setting": "HCT-15 colon", "value": 63.2, "unit": "%"}, {"measurement": "growth", "setting": "HT29 colon", "value": 108, "unit": "%"}, {"measurement": "growth", "setting": "SNB-75 CNS", "value": "-37.1% (active)"}, {"measurement": "growth", "setting": "SNB-19 CNS", "value": 17, "unit": "%"}, {"measurement": "growth", "setting": "U251 CNS", "value": "-2.47% (active)"}, {"measurement": "growth", "setting": "PC-3 prostate", "value": 60.6, "unit": "%"}, {"measurement": "growth", "setting": "SK-MEL-5 melanoma", "value": 79.4, "unit": "%"}, {"measurement": "growth", "setting": "UACC-62 melanoma", "value": 52.7, "unit": "%"}, {"measurement": "growth", "setting": "SK-MEL-28 melanoma", "value": 67.9, "unit": "%"}]}
